Screening results as filed in PubChem BioAssay.
Sampled rows, rich in hits. Any-hit rate of the full collection: about 19%.
Pf growth 48h: inhibits P. falciparum growth in the first generation, 48 h; P. falciparum luciferase growth in erythrocytes, 48 h; Potency, µM (series often up to 28.7 µM), without a hit: at the highest dose activity change, negative = inhibition, actives largely listed as inhibitors; hit rate 5.9% among 310,000; note: potency is the fitted concentration of half-maximal effect; % is set by controls: 0 for no effect and ±100 for the full control effect
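Cell-based growth assay: transgenic P. falciparum expressing firefly luciferase, cultured in red cells within RPMI 1640 containing 0.5% w/v Albumax, 24 mM bicarbonate and gentamycin. A drop in luciferase activity indicates inhibition.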
Marburg entry inh: Marburg virus entry inhibition | Marburg virus pseudotyped entry inhibition, cell reporter | hit rate 1.8% among 300,000 | AID 540276 | Potency, µM (doses to about 37.8 µM), inactives show top-dose activity change, negative = inhibition, usual class: inhibitors; calls by dose curve; tested in HEK293 cells; note: potency is the fitted concentration of half-maximal effect; % is set by controls: 0 for no effect and ±100 for the full control effect
Pf growth 96h: P. falciparum growth inhibition at 96 hour, primary screen for plastid delayed-death inhibitors; P. falciparum luciferase reporter growth, 96 h; Potency, µM (titrated, usually from 28.7 µM), inactives show at the highest dose activity change, negative = inhibition, most hits filed as inhibitors; hit rate 6.9% among 320,000; AID 504834; note: potency is the fitted concentration of half-maximal effect; % is set by controls: 0 for no effect and ±100 for the full control effect
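Plates of compound plus infected erythrocytes (2% hematocrit, 0.05% parasitemia final) incubate 96 hours, 37 C, 5% CO2. Detection reagent added; reduced luminescence from the parasites' luciferase reporter flags inhibition.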
Cycloheximide cs: counter-screen hit for Shiga toxin inhibitors, cycloheximide | cell reporter, cycloheximide protein synthesis inhibition counterscreen | max response, % | hit rate 12% among 300,000; in the data active = max response mostly above about 13%, no sharp cut-off; inactive = mostly below about 14%; note: read at 38.3 µM for the half of the compounds with a filed dose; 0% is about no effect
Shiga toxin inh: blocks Shiga toxin action in Vero cells. Vero cells, Shiga toxin protein synthesis inhibition reporter. inhibition, % at 38.7 µM. hit rate 9.2% among 290,000; in the data active = inhibition mostly above about 28%, no sharp cut-off; inactive = mostly below about 43%; note: 0% is about no effect
LASV entry inh: inhibitors of Lassa virus binding or cell entry. Lassa virus pseudotype entry inhibition, cell reporter. Potency, µM (doses to about 37.9 µM), without a hit: at the highest dose activity change, negative = inhibition, actives largely listed as inhibitors. hit rate 1.2% among 300,000; calls by dose curve; tested in HEK293 cells; note: potency is the fitted concentration of half-maximal effect; % is set by controls: 0 for no effect and ±100 for the full control effect; nearly all actives have a fitted effect of over 50% in size
Numbers without * were called inactive; ? = inconclusive; / = no result given; [ ] = another dose, or the depositor's remark. Unless noted, calls come from the whole dose curve; as a rule, active = well fitted inhibition curve with a large enough effect; inconclusive = small, poorly fitted or top-dose-only effect, or another doubt; inactive = no such curve, though single readings can be large or run the other way.

SMILES | Pf growth 48h | Marburg entry inh | Pf growth 96h | Cycloheximide cs | Shiga toxin inh | LASV entry inh
CCOC(=O)C1CCN(C(=O)c2cc(OCC)c(OCC)c(OCC)c2)CC1 | 0.5% | -3.8% | -10.9% | -4.5 | 4.0 | -9.4%
CCc1ccc(/C=C/C(=O)c2cc(Br)ccc(=O)c2O)cc1 | ? | ? | / | 10.8 | 32.3 | ?
CCc1nc(N2CCN(C(C)=O)CC2)c(C#N)c2c1COC(C)(C)C2 | -21.4% | / | ? | 1.3 | -5.3 | /
O=C(Nc1ccc(S(=O)(=O)N2CCOCC2)cc1)C1CCCCC1 | -15.6% | 10.9% | / | -2.1 | -10.7 | -8.7%
CCOc1ccc(-n2nnnc2-c2nc3ccccc3s2)cc1 | 2.2% | ? | ? | 60.1* | 137.9* | ?
COc1cc(C=NNC(=O)c2ccccc2-n2cccc2)ccc1O | / | ? | / | / | / | -17.6%
CCCOc1ccc(C(=O)O/N=C(\CC)c2ccc(C)cc2)cc1 | 4.8% | ? | 36.0% | -0.5 | -19.0 | 0.1%
CC1(C(O)(C#CC[N+]2(C)CCCCC2)c2ccccc2)CCCC1 (centres undefined) | ? | 6.8%[46.1 µM] | 71.2% | -0.7 | -26.8 | 13.1%
COc1ccc(CCNC(=O)CCC(=O)n2ncc3cc(C)ccc32)cc1OC | 22.0% | / | 19.3% | 5.0 | 13.3 | /
Cc1ccccc1OCCCC(=O)Nc1nccs1 | / | -1.5% | -4.6% | -0.6 | -8.3 | -5.5%
O=C(NCc1ccccc1Cl)NCc1ccccc1Cl | 75.0% | / | 146.5% | 1.4 | -3.0 | /
c1ccc(-c2nc(-c3ccc(-c4ccon4)s3)no2)cc1 | 353.0% | 14.5% | 107.5% | 33.6* | 61.3* | -0.5%
COc1ccccc1NC(=S)N(Cc1ccc(C)cc1)Cc1cccnc1 | 13.3% | 7.0%[46.1 µM] | ? | -2.6 | -5.3 | -2.8%
CCOc1ccc(C(=O)N/N=C/c2cccc3cccnc23)cc1 | ? | ? | 76.8% | 34.6* | 69.7 | ?
CCCSc1nc2cc(OC)c(OC)cc2c(=N)n1CCCN1CCOCC1 | 11.7µM* | 14.1µM* | 4.65µM* | -4.4 | 17.4 | ?
COc1ccc(NC(=S)Nc2cccc(C(C)=O)c2)cc1OC | -0.6% | 32.9%[14.2 µM] | 11.7µM* | 13.6 | 17.5 | 1.2%
O=C(Cn1ccc(C(F)(F)F)n1)N/N=C/c1ccc2c(c1)OCO2 | 32.0% | 22.6% | 19.1% | 36.5* | 122.3* | 17.8%
CC(C)c1cc(C(N)=O)c(NC(=O)c2cccc(COc3ccc(Cl)cc3)c2)s1 | 143.9% | 3.16µM* | / | 70.0* | 199.7* | ?
COc1ccc(NC(=O)N2CCC(n3cnc4ccccc43)CC2)cc1 | ? | / | -9.5% | 6.5 | 65.5 | /
OC1CCCN(c2c3c(nc4cc(-c5cccc(Cl)c5)nn24)CCC3)C1 (centres undefined) | 4.65µM* | ? | 0.0% | 8.4 | 3.0 | 2.2%
O=S(=O)(Nc1cccc(-c2cn3cccnc3n2)c1)c1ccc(Cl)cc1 | 14.6% | -0.5% | 0.0% | -1.9 | -5.1 | -0.5%
O=C(N/N=C/c1ccoc1)c1cccc([N+](=O)[O-])c1 | 18.3% | ? | 12.2% | 22.5 | 27.1 | ?
CC1CCC(C(C)C)C(OC(=O)Cn2c(-c3ccccc3)[n+](C)c3ccccc32)C1 (centres undefined) | 0.465µM* | 5.8µM* | 245.2% | -7.0 | -1.4 | 7.08µM*
COc1ccccc1N(CC(=O)N/N=C(\C)c1cccc(Br)c1)S(C)(=O)=O | -9.1% | -1.2% | ? | -5.0 | -8.6 | -10.7%
O=C(COc1ccc(Br)cc1Cl)NC(=S)Nc1ccccn1 | 291.5% | / | -4.4% | 76.3* | 114.9* | /
SMILES | Pf growth 48h | Marburg entry inh | Pf growth 96h | Cycloheximide cs | Shiga toxin inh | LASV entry inh
CCc1ccc(C2c3c(-c4cc(C)ccc4O)n[nH]c3C(=O)N2Cc2cccnc2)cc1 (centres undefined) | / | 12.6µM* | / | / | / | ?
O=C(COC(=O)c1ccccc1O)NNC(=O)c1ccc(Br)cc1 | ? | -4.9% | 13.7% | / | / | -16.5%
CCC(C(=O)NCc1ccncc1)c1ccccc1 (centres undefined) | 20.6% | ? | 10.4µM* | 1.5 | -15.1 | -1.4%[46.1 µM]
Cc1cc(C(=O)OCC(=O)NC2CCCC2)c2ccccc2n1 | 15.3% | 1.7% | 15.9% | / | / | 1.4%
C=CCNC(=O)c1ccc(-c2nc(-c3ccccc3)cs2)cc1 | -90.8% | ? | ? | 32.5* | 51.5* | ?
CC(OC(=O)C1CCC(=O)N1)C(=O)Nc1cc(Cl)cc(Cl)c1 (centres undefined) | 6.0% | 36.8% | 71.0% | 5.1 | 7.1 | 3.4%
CCOC(=O)c1csc(NC(=O)c2ccc(S(=O)(=O)N(C)C)cc2)n1 | -3.6% | -3.4% | -25.7% | -5.9 | 7.5 | -16.0%
COc1cc2[nH]c(=O)n(CCCC(=O)N3CC=C(c4ccccc4)CC3)c(=O)c2cc1OC | ? | ? | -34.8% | -2.8 | -3.0 | ?
Cc1cccc(-c2cc(C(=O)Nc3ccncc3)c3ccccc3n2)c1 | 1.04µM* | ? | 2.33µM* | 8.4* | -1.5 | -18.5%[46.1 µM]
CC1(C)NC(=O)N(CC(O)COc2ccccc2C(=O)Nc2ccccc2)C1=O (centres undefined) | -9.7% | 3.4% | 13.1µM* | -1.5 | -10.7 | 8.3%
Cc1cccc(NC(=S)N2CCN(c3cc(C)ccc3C)CC2)c1 | 13.3% | ? | -0.1% | 1.8 | -19.9 | ?
Cc1ccc(C)c(N2CCN(C(=O)CCC(=O)N3CCOc4ccc(Cl)cc43)CC2)c1 | ? | / | 4.15µM* | 8.0 | 7.6 | /
O=C(NC1CCCCC1)c1c(O)nc2sccn2c1=O | 10.4µM* | 0.2%[46.1 µM] | 10.4µM* | / | / | 0.6%
CCNCc1cc(Br)c(OCC(=O)Nc2ccccc2)c(OC)c1 | ? | ? | ? | -5.4 | -4.4 | 14.5%
CN1C(=O)C2(c3ccccc31)c1c(oc3ccccc3c1=O)C(=O)N2CCCO (centres undefined) | -3.2% | -10.1% | -13.8% | 0.6 | 6.2 | -1.2%
CC(C)C(C(=O)N1CCOCC1)N1C(=O)c2ccccc2C1=O (centres undefined) | 12.4% | -4.6% | 10.4µM* | 4.3 | -14.0 | 0.0%
O=C(Nc1ccc(C(=O)N2CCCC2)cc1)c1ccccc1Br | 27.5% | 5.5% | -6.6% | 10.6* | 35.2 | 7.6%
Cc1cc(C(=O)OCC(=O)Nc2ccc(S(N)(=O)=O)cc2)c2ccccc2n1 | 12.9% | 21.8%[46.1 µM] | 60.8% | 8.9 | -9.4 | 10.9%[46.1 µM]
CCCCNC(=O)c1ccc(CS(=O)(=O)Cc2ccccc2F)o1 | 9.3% | / | -7.2% | -1.0 | 11.3 | /
Cc1cc(C(=O)CN2C(=O)NC(C)(CC(C)C)C2=O)c(C)n1-c1ccc2c(c1)OCO2 (centres undefined) | ? | 3.1% | 4.15µM* | -2.0 | -7.0 | -22.0%
O=C(COC(=O)c1c2c(nc3ccccc13)/C(=C/c1ccco1)CC2)NC1CCCC1 | -18.9% | ? | ? | -1.9 | -7.9 | 12.6µM*
O=C(N/N=C/c1cc(Cl)ccc1O)c1ccncc1 | 2.33µM* | 1.5% | ? | 2.2 | -4.3 | /
Cc1c(C(=O)NCc2ccc(F)cc2)sc2nc(-c3ccc(F)cc3)cn12 | / | / | / | / | / | -12.0%[46.1 µM]
CCN(CC)c1ccc(NC(=O)CN2CCN(CC(=O)Nc3ccccc3F)CC2)cc1 | 11.7µM* | 0.0% | 28.0% | -1.8 | -5.0 | 3.4%
O=C(c1cnc(N2CCN(c3ncccn3)CC2)c2ccccc12)N1CCN(c2ccccn2)CC1 | ? | ? | ? | -3.8 | -13.1 | 11.2µM*
O=[N+]([O-])c1cc([N+](=O)[O-])c2nonc2c1Nc1ccccc1O | ? | / | 2.33µM* | 15.9* | 72.6* | /
